In PubChem BioAssay (NCI):
This is part of a sample that, as a whole, favours compounds with a hit. Of some 83,000 tested, about 20% had one in any assay.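 Cell lines were cultured in 96-well plates, exposed to a single compound concentration, and assessed for percent growth 48 hours later.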 Unmarked numbers belong to inactive results. Active and inactive are the calls of the source.

tested on: NCI-H460 lung; test: NCI-60 one-dose screen, 48 h (100 = growth as untreated, 0 = no growth, -100 = all killed); conditions: 10 µM unless noted
Protocol: Growth inhibition of the NCI-H460 human Non-Small Cell Lung tumor cell line is measured as a screen for anti-cancer activity. Cells are grown in 96 well plates and exposed to the test compound for 48 hours. Compounds are tested at a single concentration, which is 10^-5 M for most compounds. The reported endpoint is percent growth (GI% or GIPRCNT), where numbers from 0 - 100% represent growth inhibition, and numbers from -100% - 0 represent cell death. For example, a value of 40 represents 60% growth inhibition. A value of 0 means no net growth occurred over the course of the experiment. A value of -40 indicates 40% of cells at the beginning of the experiment died by the end of the experiment. A value of -100 means all cells are dead at the end of the experiment.
NCI-60 Human Tumor Cell Lines Screen was performed using the standard one-dose NCI protocol, which is described in more detail at https://dtp.cancer.gov/discovery_development/nci-60/default.htm.
Compounds with GIPRCNT values below 10 were considered active. Activity score was based on GIPRCNT using the following formula: […]
Score is 0 for GIPRCNT values of 100 or above, 50 for GIPRCNT values of 0, and 100 for GIPRCNT values of -100.

| SMILES | growth |
| --- | --- |
| N/C(=N\OC(=O)CSc1nc2ccccc2s1)c1ccc2ccccc2c1 | 108% |
| COc1ccc(C2C(C#N)=C(N)Oc3c2sc2ccc(C)cc32)cc1 (stereo not given) | 15.2% |
| CCOC(=O)/C=c1\sc2n(c1=O)C1C(NN=2)N(CC)C(=O)N1CC (stereo not given) | 37.8% |
| Oc1ccc(-c2nnc(SCc3ccc(O)c4ncccc34)n2-c2ccccc2)cc1 | 3.78% (active) |
| O=C(NCCNc1cc(-c2cn(-c3ccccc3)nc2-c2cccc(O)c2)ccn1)Nc1ccc(Cl)c(C(F)(F)F)c1 | 58.5% |
| O=c1[nH]c(CNc2ccc(NCc3c(-c4ccccc4)no[n+]3[O-])cc2)nc2c1cnn2-c1ccccc1 | 64.2% |
| CCN(CC)CCN1C(=O)c2c(c3c4cccnc4[nH]c3c3ccc4ccccc4c23)C1=O | 13.8% |
| O=C(NCCCNc1cc(-c2cn(-c3ccccc3)nc2-c2cccc(O)c2)ccn1)Nc1cc(C(F)(F)F)cc(C(F)(F)F)c1 | 61.3% |
| COc1ccc(-c2ccc3c4c(cccc24)C(=O)N(N2C(=O)c4cccc5cccc(c45)C2=O)C3=O)cc1 | 102% |
| C/C(=C(/c1ccc(O)cc1)c1ccc(OCCN2CCCC2)cc1)c1ccc(Cl)cc1 | -1.6% (active) |
| CCCCCCCCCC[C@@H](C)[C@@H]1CC(=O)N[C@H]([C@@H](C)O)C(=O)N[C@@H](C)C(=O)N[C@H](C)C(=O)N[C@@H](CCC(N)=O)C(=O)N[C@H](Cc2ccc(O)cc2)C(=O)N[C@@H](C(C)CC)C(=O)O1 (stereo not given in full) | 63.6% |
| NS(=O)(=O)c1ccc(Nc2nc(N/N=C/c3ccc(F)cc3)nc(Nc3ccccc3)n2)cc1 | 65.1% |
| CS(=O)(=O)c1ccc(-c2nn(-c3ccccc3)cc2/C=N/NC(=O)c2ccncc2)cc1 | 114% |
| COc1ccc(NC(=O)[C@H](C)NC(=O)OC(C)(C)C)cc1C(=O)Nc1cccc(-c2cc(=O)c3c(OC)c(OC)c(OC)cc3o2)c1 | -21.4% (active) |
| COc1ccc(S(=O)(=O)n2cc(C=O)c3ccccc32)c(OC)c1 | 98.5% |
| O=C1CSC(=O)N1Cc1cc2ccccc2nc1Cl | 106% |
| COc1ccc(N2C(=O)c3cc(OC)c(OC)cc3NC2SCc2ccccc2)cc1 (stereo not given) | 122% |
| CCN1C(=O)N(CC)C2C1NN=C1SC(c3ccccc3)=CC(=O)N12 (stereo not given) | 6.45% (active) |
| O=C(N/N=C\c1ccc(Cl)cc1)c1ccc2nc(-c3ccc(Br)cc3)[nH]c2c1 | -76.4% (active) |
| CC1CCc2c(sc3nc(SCC(=O)N/N=C/c4ccc(Cl)cc4)n(-c4ccccc4)c(=O)c23)C1 (stereo not given) | 107% |

| SMILES | growth |
| --- | --- |
| C=C1C(=O)O[C@@H]2C[C@@H](C)/C=C\C(=O)[C@](C)(OC(C)=O)C[C@H](OC(=O)/C(C)=C\C)[C@@H]12 | 20% |
| C#C[C@]1(O)CC[C@H]2[C@@H]3CC=C4c5sc(Nc6nc(C)cc(OC)n6)nc5CC[C@]4(C)[C@H]3CC[C@@]21C | 21.9% |
| COc1ccc(Cn2cc3c(c2-c2ccccc2)CCCc2cnoc2-3)cc1[N+](=O)[O-] | 56.4% |
| COc1ccc(/C=C/C(=O)c2nnn(-c3ccc(Br)cc3)c2C)cc1OC | 84.3% |
| Cc1nn(-c2ccc(Cl)cc2)c(C)c1N=Nc1ccc2oc(=O)ccc2c1 | 64.9% |
| C#C[C@]1(O)CC[C@H]2[C@@H]3CC=C4c5sc(-c6ccc(OC)cc6)nc5CC[C@]4(C)[C@H]3CC[C@@]21C | 43.5% |
| COc1ccc2c(c1)c(-c1nn3c(=O)cc(-c4ccccc4)nc3s1)cn2C | 21.7% |
| COc1cc(/C=C/C(=O)c2ccc(N3CCN(C)CC3)cc2)ccc1F | 102% |
| COc1ccc(Cn2cc3c(c2-c2cc(OC)c(OC)c(OC)c2)CCCc2cnoc2-3)cc1 | 7.42% (active) |
| CNC(=O)c1c(NC(=O)c2ccc(F)cc2F)sc2c1CCC(=O)C2 | 1.92% (active) |
| CCCCOc1ccc(S(=O)(=O)N2CCN(c3nccc(N4CCOCC4)n3)CC2)cc1 | 16% |
| COc1ccc(-c2nc3cc(Cl)c(Cl)cc3n2CC(=O)N=Nc2c(O)[nH]c3ccc(Br)cc23)cc1 | -42.5% (active) |
| CCCCCCNC(=O)Oc1ccc(/C(=C(\C)c2ccc(Cl)cc2)c2ccc(OCCN(C)C)cc2)cc1 | 6.53% (active) |
| CCOC(=O)c1c(Nc2ccccc2)nn2c(-c3ccc(OC)c(OC)c3)ccnc12 | 47.9% |
| Cc1ccc(-c2cc(-c3ccc(N(C)C)cc3)n3c(n2)nc2ccccc23)cc1 | 61.7% |
| Cc1cc(=O)n2nc(-c3cn(C)c4ccc(Cl)cc34)sc2n1 | 78.6% |
| C#CCOc1ccc(/C=N/Nc2nc(-c3cc4cc(Br)cc(Br)c4oc3=O)cs2)cc1 | 101% |
| O=[N+]([O-])c1ccc(-c2nnc(SCc3ccc(O)c4ncccc34)o2)cc1 | 8.58% (active) |
| COc1ccc(NC2=C(Cl)C(=O)C(C)=C(C)C2=O)cc1 | 97.3% |
| COc1ccc(-c2nc3cc(Cl)c(Cl)cc3n2CC(=O)N=Nc2c(O)[nH]c3ccccc23)cc1 | 30.3% |
